Laboratory results taken from PubChem BioAssay.
The source made the active and inactive calls.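 How the source made its calls: active means inhibition above 20% together with a positive visual image hit; inconclusive means visual image hit but inhibition not above 20%; inactive means no visual image hit.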

test: inhibitors of TNFa-induced NFkB p65 translocation, primary screen, imaging, HUVEC, MLSMR starter and 10KST1 sets (AID 438); settings: HUVEC TNFa-induced p65 nuclear translocation; cell count: measured here: nuclei count (cytotoxicity indicator), at 2.08 µM; inhibition: at 2 µM, stronger effect = higher value, 0% TNFa-plus-vehicle, 100% no-TNFa wells;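 further: compound added about 3h40 before a 20 min TNFalpha stimulation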;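 on inhibition: signal is the nuclear over cytoplasmic p65 intensity ratio per well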

SMILES	cell count	inhibition
CCOc1cccc(N2C(=O)CC(N(CCc3ccc(OC)c(OC)c3)C(=O)CC)C2=O)c1 (stereo not given)	586	-0.6% (inactive)
CCOC(=O)CNC(=O)CNC(=O)c1ccc(OCC(C)C)cc1	694	2.1% (inactive)
COc1cc(C(=O)Nc2ccc(O)cc2C(=O)O)ccc1OC(C)=O	645	3.6% (inactive)
Cc1cc(C)n(CC2CC(=O)N(c3ccc(F)c(Cl)c3)C2=O)n1 (stereo not given)	460	-0.7% (inactive)
COC(=O)c1ccc(C2/C(=C(\O)c3cccc(OC)c3)C(=O)C(=O)N2CCCN(C)C)cc1 (stereo not given)	632	-19.7% (inactive)
CCCC(CCC(=O)Nc1ccc(C(=O)OCC)cc1)C(=O)O (stereo not given)	368	-0.1% (inactive)
C=C(C)CSc1nc(N)c2c3c(sc2n1)CCC3	394	-3.4% (inactive)
CCCCOC(=O)CCc1nc2ccccc2[nH]1	716	-2.4% (inactive)
CCc1nc2c(sc3nc(N4CCOCC4)c4c(c32)CC(C)(C)OC4)c(=O)o1	537	0.8% (inactive)
COc1ccccc1-n1c(N)c(C(=O)NCC2CCCO2)c2nc3ccccc3nc21 (stereo not given)	630	-11.8% (inactive)
CCC(=O)NC1(C(F)(F)F)C(=O)Nc2c1c(=O)[nH]c(=O)n2Cc1ccco1 (stereo not given)	652	-2.8% (inactive)
Cn1c(=O)[nH]c2cc(Cl)cnc21	378	-14% (inactive)
O=C(COc1ccc(-c2nnc(N3CCCCC3)c3ccccc23)cc1)N1CCCCC1	373	1.4% (inactive)
Cc1cccc(-c2nc(C#N)c(NC3CCCCC3)o2)c1	373	-5.1% (inactive)
CCCCSc1nnc2n(CCc3ccccc3)c(=O)c3c4c(sc3n12)COC(C)(C)C4	533	-4.4% (inactive)
CCCCc1nc(NCC2CCCO2)c(C#N)c2c1COC(C)(C)C2 (stereo not given)	380	-5.9% (inactive)
Clc1ccc(-n2ncc3c(N4CCCC4)ncnc32)cc1	589	-9.4% (inactive)
COCCOC(=O)c1c(C)oc2ccc(OC(=O)COc3c(F)c(F)c(F)c(F)c3F)cc12	524	-3.3% (inactive)
CCc1cc(=O)oc2cc(C)c(CN3CCCC3)c(O)c12	666	-6.3% (inactive)
O=c1[nH]c2sc3c(c2c(=O)n1Cc1ccccc1)CCC3	602	-2.5% (inactive)

SMILES	cell count	inhibition
CCOC(=O)CCNc1n[nH]c(=O)[nH]c1=O	611	29.6% (active)
COc1ccc(C2C=C(c3ccc(C)cc3)Nc3ncnn32)cc1 (stereo not given)	538	0.8% (inactive)
CCc1nc(N2CCOCC2)c(C#N)c2c1CCCC2	397	-6.2% (inactive)
COc1ccccc1C1/C(=C(/O)c2ccc(C)cc2)C(=O)C(=O)N1CCN1CCOCC1 (stereo not given)	652	-11.9% (inactive)
N#CC(C#N)C(c1ccsc1)c1c(-c2ccccc2)[nH][nH]c1=O (stereo not given)	712	-0.5% (inactive)
O=C(c1ccc(=O)oc1)N1CCN(C(c2ccccc2)c2ccccc2)CC1	630	-3.2% (inactive)
Nc1ccc2c3c(cccc13)CC2	400	-4.5% (inactive)
COCCNC(=O)C(C#N)c1nc2ccccc2nc1N1CCN(Cc2ccc3c(c2)OCO3)CC1 (stereo not given)	737	-8.1% (inactive)
Cc1ccc(Cn2ncc3c(N4CCN(Cc5ccc(Cl)cc5)CC4)ncnc32)cc1	549	22.5% (active)
COC(=O)c1[nH]c2ccc(Cl)cc2c1NC(=O)C1CC1	489	-0.3% (inactive)
CCCOc1ccccc1C(=O)NCCCC(=O)O	697	10.3% (inactive)
CCCOc1cccc(C2/C(=C(/O)c3ccc(F)cc3)C(=O)C(=O)N2CCN(C)C)c1 (stereo not given)	676	-13.2% (inactive)
CCN(CC)c1nc(C)c2c(c1C#N)CC(C)(C)OC2	491	-5.9% (inactive)
CCC(=O)N(Cc1cccs1)C1CCOC(C)(C)C1 (stereo not given)	541	6.5% (inactive)
CCC(=O)Nc1c(C#N)c2nc3ccccc3nc2n1C1CCCCC1	563	-4.1% (inactive)
O=C(CN1C(=O)c2ccccc2S1(=O)=O)NCCSCc1ccco1	373	-5.5% (inactive)
CC12CN3CC(C)(CN(C1)C3c1ccc(Br)cc1O)C2 (stereo not given)	576	-3% (inactive)
Clc1ccc(COc2ccccn2)c(Cl)c1	600	2.8% (inactive)
CC1(C)NC(=O)N(CC(O)COc2cc3ccccc3cc2C(=O)N2CCCCC2)C1=O (stereo not given)	595	-11.9% (inactive)
Cc1ccc(N(CN2C(=O)C3CC=CCC3C2=O)C(=O)c2ccco2)cc1Cl (stereo not given)	419	-4.5% (inactive)
